Sampled rows, rich in hits. Any-hit rate of the full collection: about 21%.
Pf growth 48h: inhibits P. falciparum growth in the first generation, 48 h; AID 504832; Potency, µM (top dose mostly 28.7 µM), without a hit: top-dose activity change, negative = inhibition, actives largely listed as inhibitors; 310,000 compounds, 5.9% hits; P. falciparum luciferase growth in erythrocytes, 48 h; also: potency is read from the fitted curve at half-maximal effect; % is scaled to controls: 0 for no effect and ±100 for the full control effect
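Growth was read as firefly luciferase luminescence after a 48 h, 37 C, 5% CO2 exposure of compounds to reporter-bearing P. falciparum cultures (0.1% parasitemia, 2% hematocrit final) in Albumax-supplemented RPMI 1640.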
AMA1 RON2 block: disrupts binding of P. falciparum AMA1 to RON2; AlphaScreen AMA1-biotinylated RON2 peptide binding; 360,000 compounds, 0.2% hits; AID 720542; Potency, µM (highest dose often 58.2 µM), for the others: at the highest dose activity change, negative = inhibition, actives largely listed as inhibitors;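 also: potency is read from the fitted curve at half-maximal effect; 0% = vehicle wells and -100% = peptide control; nearly all actives have a fitted effect of over 45% in size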
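AMA1 (3D7) with his tag at 25 nM final met compounds first, then biotinylated RON2 peptide at 25 nM; detection used donor plus acceptor beads, 10 µg/mL apiece, read by AlphaScreen after 30 min at room temperature.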
Shiga toxin inh: inhibitors of Shiga toxin in Vero cells. Vero cells, Shiga toxin protein synthesis inhibition reporter. inhibition, % at 38.7 µM. 290,000 compounds, 9.2% hits; in the data active = inhibition mostly above about 28%, no sharp cut-off; inactive = mostly below about 43%; also: 0% is about no effect
Pf growth 96h: P. falciparum growth inhibition at 96 hour, primary screen for plastid delayed-death inhibitors. 320,000 compounds, 6.9% hits. P. falciparum luciferase reporter growth, 96 h. Potency, µM (titrated, usually from 28.7 µM), for inactives: at the top dose activity change, negative = inhibition, hits mostly inhibitors. AID 504834; also: potency is read from the fitted curve at half-maximal effect; % is scaled to controls: 0 for no effect and ±100 for the full control effect
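Readout is luminescence from an integrated firefly luciferase in P. falciparum. Red cells, 2% hematocrit and 0.05% parasitemia final, were cultured with compound through two parasite generations (96 hours) at 37 C, 5% CO2.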
HCV inhibitor: blocks hepatitis C virus. Potency, µM (doses to about 41.8 µM), for inactives: at the top dose activity change, negative = inhibition, most hits filed as inhibitors. Huh7.5.1 HCVcc-Cre infection, luciferase reporter, 44 h. 340,000 compounds, 3.4% hits; also: potency is read from the fitted curve at half-maximal effect; % is scaled to controls: 0 for no effect and ±100 for the full control effect
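Reporter virus HCVcc-Cre (~0.5 moi) infects cells exposed to compound; seeding density 1,000 cells/well with 4 h settling beforehand. Luminescence, 15 sec read, taken 44 h post-infection following a 15 min RT substrate incubation.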
Cycloheximide cs: affects cycloheximide protein synthesis inhibition readout, counter-screen | 300,000 compounds, 12% hits | cell reporter, cycloheximide protein synthesis inhibition counterscreen | max response, %; in the data active = max response mostly above about 13%, no sharp cut-off; inactive = mostly below about 14%; also: read at 38.3 µM for the half of the compounds with a filed dose; 0% is about no effect
The depositor's hits bear a star; i = inactive; u = inconclusive; x = not tested or not shown; [ ] = dose if it differs, or a comment. Unless noted, calls follow the shape of the dose curve; as a rule, active = well fitted curve in the direction sought with a large enough effect; inconclusive = small, poorly fitted or top-dose-only effect, or another doubt; inactive = no such curve, though single readings can be large; an effect the other way counts as inactive or inconclusive.

SMILES	Pf growth 48h	AMA1 RON2 block	Shiga toxin inh	Pf growth 96h	HCV inhibitor	Cycloheximide cs
CCCn1c(N)c(N(CCOC)C(=O)c2cc3c(s2)CCC(CC)C3)c(=O)[nH]c1=O (stereo unspecified)	u	4.4%	x	10.5%	7.4%	x
CC(C)(C)OC(=O)N/N=C\c1ccc[nH]1	134.9%	4.5%	57.7*	24.6%	9.9%	41.2*
COCc1cc(C)nc2sc(C(=O)Nc3ccccc3F)c(N)c12	7.5%	22.4%	x	u	10µM*	19.8
CCCC1CC(C)(c2csc(Nc3ccc(OCC)cc3)n2)OC1=O (stereo unspecified)	u	-18.4%	60.5*	u	u	19.7*
CCn1cc(CN2CCCC(C(=O)Nc3cccc(-c4cc5ccccc5[nH]4)c3)C2)c(C)n1 (stereo unspecified)	u	-13.3%	-6.8	0.0%	u	0.4
Cn1c(=O)c2c(nc(NCc3ccc4c(c3)OCO4)n2Cc2ccc(F)cc2)n(C)c1=O	11.7µM*	u	-10.9	13.1µM*	11.2µM*	-2.2
COCCCNC(=S)NNC(=S)Nc1cccc(Cl)c1	u	5.1%	90.1*	-10.3%	9.1%	28.1*
Cc1ccc(-n2c(C3CC3c3ccc(Cl)cc3)n[nH]c2=S)cc1 (stereo unspecified)	x	47.8%	-15.8	9.28µM*	6.1%	-6.1
Cc1ccc(CC(=O)Nc2nc3c(s2)CCCC3)cc1	49.1%	-14.5%	46.0	x	-25.1%	26.0
CCCCNC(=O)O[C@@H]1C[C@@H]2CCN3C(=O)CCC[C@H]([C@H]1CC)[C@H]23	-12.2%	-4.7%	-6.4	u	u	-2.0
O=C(Nc1ccc(Cl)cc1)N1CCCN(Cc2ccccc2F)C1	x	-3.0%	-11.3	u	10µM*	-6.3
Cc1cc(/C=N/NC(=O)C(O)(c2ccccc2)c2ccccc2)c(C)n1-c1ccccc1	-10.4%	76.5%	4.1	u	-0.2%	7.0
Cc1cccc(NC(=O)c2ccc3c(c2)OCCO3)c1C	109.7%	10.5%	109.1*	-8.7%	0.8%	47.0*
Cn1c(-c2c(N)n(C3CCCC3)c3nc4ccccc4nc23)nc2ccccc21	11.7µM*	159.0%	-11.8	8.28µM*	u	-5.2
CCNC(=O)CP(=O)(c1ccccc1)c1ccccc1	-2.1%	6.1%	25.9	8.28µM*	-5.1%	1.1
Cc1ccc(C(=O)CC(SCC(=O)O)c2ccc([N+](=O)[O-])cc2)cc1 (stereo unspecified)	-14.2%	0.0%	17.7	-13.8%	-7.6%	8.2
Cc1ccn2c(Nc3ccccc3)c(-c3ccccn3)nc2c1	2.08µM*	40.2%	20.6	139.0%	8.91µM*	10.4
COC(=O)c1ccc(NC(=O)CSc2nnc(COc3ccccc3)n2C)cc1	8.28µM*	-5.0%	-1.8	60.1%	3.9%	0.4
O=C(CNC(=O)[C@@H]1Cc2ccccc2CN1)NC1CCCC1	u	14.1%	53.0	u	20.2%	24.3*
COc1ccc(CCN(C)Cc2ccc(F)cc2F)cc1OC	x	-7.8%	-8.6	27.7%	-5.2%	8.9
CCOC(=O)C(CC)n1cnc2c(nnn2-c2ccc(C)cc2)c1=O (stereo unspecified)	15.2%	0.4%	30.8	u	10.9%	21.8
CN1CCN(C(=O)C2CCN(c3ncc(C(F)(F)F)cc3Cl)CC2)CC1	-12.4%	4.6%	-14.9	-4.4%	u	-4.7
CCc1ccc(N2CC(C(=O)Nc3cccc(S(=O)(=O)N4CCCC4)c3)CC2=O)cc1 (stereo unspecified)	u	-5.9%	x	u	u	x
Cc1ccccc1-c1n[nH]nc1C1=CC(=O)C[C@H](c2ccc(F)cc2)C1	x	28.6%	x	x	x	x
O=C(Nc1nc(-c2ccccc2)cs1)c1ccc(N2CCOCC2)c([N+](=O)[O-])c1	u	u	-7.9	16.6%	3.55µM*	-3.6
SMILES	Pf growth 48h	AMA1 RON2 block	Shiga toxin inh	Pf growth 96h	HCV inhibitor	Cycloheximide cs
c1ccc(COc2cccc(-c3cc4nc(NCCCn5ccnc5)ccn4n3)c2)cc1	x	-3.4%	x	x	x	x
N=c1c(C(=O)NCc2ccco2)cc2c(=O)n3ccccc3nc2n1CC1CCCO1 (stereo unspecified)	x	-10.4%	x	x	u	x
CCOC(=O)C1CCCN(C(=O)c2ccc3c(c2)N(C)C(=O)/C(=C/c2ccccc2Cl)S3)C1 (stereo unspecified)	u	-11.5%	-1.9	0.415µM*	11.2µM*	-1.8
COc1ccc(NC(=O)CN2CCCCC2)cc1S(=O)(=O)N1CCCCC1	x	11.9%	x	x	5.4%	x
CC(C)=NOC(=O)c1c(C)noc1-c1snnc1C	1.65µM*	8.7%	-12.1	1.85µM*	17.2%	-1.8
COC(=O)c1cccc(NC(=O)CCNC(=O)c2ccco2)c1	4.6%	6.6%	-2.9	-1.3%	u	1.1
Cc1nc2ccc(C(=O)NCCc3c[nH]c4ccccc34)cn2c1N(C)C(=O)CCc1ccccc1	x	-18.6%	x	x	x	x
COc1cc(N/C(=N/S(=O)(=O)c2ccccc2)c2ccccc2)ncn1	118.0%	-11.8%	67.7*	-12.0%	3.7%	45.7*
N[C@H](CSSC[C@@H](N)C(=O)O)C(=O)O	x	x	-3.0	x	x	-3.2
CCOC(=O)N(C)C[C@H]1OCc2cnnn2CCCC(=O)N([C@H](C)CO)C[C@H]1C	x	1.0%	x	x	x	x
CC1(C)CC(=O)C2=C(C1)Nc1ccccc1NC2c1nc2ccccc2[nH]1 (stereo unspecified)	x	-0.4%	118.3*	u	10.7%	42.0*
COc1ccc(-c2nnc(SCC(=O)NC(=O)Cc3ccccc3)n2C)cc1	-3.4%	11.3%	x	-16.6%	-6.4%	x
CCc1cc(Cn2nc(-c3ccccc3)cc2C(=O)NCc2ccc(C)cc2)on1	22.7%	8.0%	x	48.4%	-8.9%	x
O=C(CC(=O)Nc1cccc(F)c1)Nc1cccc(F)c1	u	0.0%	17.0	0.0%	4.5%	-2.1
CC(=O)N1CCN(Cc2nc3cc(NC(=O)c4ccccc4Cl)ccc3n2C)CC1	u	17.9%	-3.0	i	-19.8%	-5.2
CN(CC(=O)Nc1ccc(F)cc1)C(=O)CN1C(=O)NC(CCc2ccccc2)C1=O (stereo unspecified)	x	3.3%	x	x	x	x
Cn1c(=O)c2c(nc3n2CC(COc2ccccc2)O3)n(C)c1=O (stereo unspecified)	0.0%	6.3%	23.5	9.28µM*	14.9%	-2.3
CCc1nc2c(OCC(=O)C(C)(C)C)cccn2c1N(C)C(=O)Nc1ccccc1OC	x	17.7%	x	x	x	x
Cc1cc(Br)c(OCC(=O)NN)c2c1CCC2	u	71.5%	7.8	-0.1%	-5.2%	-0.3
O=C(/C=C/c1ccccc1)NCCSCc1ccc(Cl)cc1	u	8.7%	-17.1	0.9%	-2.3%	0.2
COc1cc(N2CCCC2)c(OC)cc1C=O	9.0%	-5.4%	5.0	-30.3%	11.2µM*	-0.1
CC(C)CN1CCN(CC#Cc2ccccc2)CC1CCO (stereo unspecified)	27.5%	-1.5%	21.8	11.7µM*	-4.7%	6.2
CC(C)(C)c1ccc(C(=O)NNc2cc(N3CCCCC3)nc(N3CCCCC3)n2)cc1	2.62µM*	16.5%	16.2	u	u	-2.0
COc1ccc(C(CNC(=O)c2oc3cc(C)c(C)cc3c2C)N2CCCCC2)cc1 (stereo unspecified)	u	-3.8%	-14.9	-11.9%	-11.3%	-5.7

Bioassay records as filed in PubChem.
